Measured values taken from PubChem BioAssay (NCI).
This is part of a sample that, as a whole, favours compounds with a hit. Of some 83,000 tested, about 20% had one in any assay.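 Testing used 96-well plates and a 48-hour single-concentration exposure. Example: -40 means 40% of the starting cells died.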 The source made the active and inactive calls. How the source made its calls: active means growth percent below 10; inactive means the rest.

Key:
Assay in all cases: NCI-60 one-dose screen, 48 h (100 = growth as untreated, 0 = no growth, -100 = all killed)
Conditions in all cases: 10 µM unless noted
NCI-H23 lung = test system: NCI-H23 lung
NCI-H226 lung = test system: NCI-H226 lung
NCI-H322M lung = test system: NCI-H322M lung
HOP-62 NSCLC = test system: HOP-62 NSCLC
NCI-H460 lung = test system: NCI-H460 lung
HOP-92 NSCLC = test system: HOP-92 NSCLC
NCI-H522 lung = test system: NCI-H522 lung
A549/ATCC NSCLC = test system: A549/ATCC NSCLC
786-0 renal = test system: 786-0 renal
COLO 205 colon = test system: COLO 205 colon

Measured: growth

Clc1nc(N2CCC[N+]3(CC2)CC[N+]2(CCCNCC2)CC3)nc(N2CCC[N+]3(CC2)CC[N+]2(CCCNCC2)CC3)n1 (stereo not given)
inactive: NCI-H23 lung 89.2% | NCI-H226 lung 68.4% | NCI-H322M lung 99.7% | HOP-62 NSCLC 91.1% | NCI-H460 lung 76.8% | HOP-92 NSCLC 131% | NCI-H522 lung 94% | A549/ATCC NSCLC 86.1% | 786-0 renal 72.8% | COLO 205 colon 106%

C[C@@H]1N=C(c2ccc(Cl)cc2Cl)Nc2nc3ccccn3c2C1=O
inactive: NCI-H23 lung 61.4% | NCI-H226 lung 75.7% | NCI-H322M lung 63.7% | HOP-62 NSCLC 52.6% | NCI-H460 lung 18.7% | HOP-92 NSCLC 55.9% | NCI-H522 lung 28.9% | A549/ATCC NSCLC 40.6% | 786-0 renal 73.2% | COLO 205 colon 22.3%

CN(C)C(=S)NN=C(c1ccccn1)c1ccccn1
inactive: NCI-H23 lung 38.5% | NCI-H226 lung 24.6% | NCI-H322M lung 11.5% | HOP-62 NSCLC 26% | HOP-92 NSCLC 64.7% | NCI-H522 lung 13.7% | A549/ATCC NSCLC 12.9% | 786-0 renal 14.6% | COLO 205 colon 38%
active: NCI-H460 lung 0.166%

O=c1oc2ccccc2cc1-c1nn(-c2ccccc2)cc1/C=N/Nc1nc(-c2ccccc2)c(N=Nc2ccccc2)s1
inactive: NCI-H23 lung 88.1% | NCI-H226 lung 99.5% | NCI-H322M lung 105% | HOP-62 NSCLC 71.6% | NCI-H460 lung 73.5% | HOP-92 NSCLC 79.7% | NCI-H522 lung 41.5% | A549/ATCC NSCLC 50.1% | 786-0 renal 90.7% | COLO 205 colon 72.8%

COc1cc2ncnc(Nc3ccc(S(=O)(=O)Nc4cc(C)on4)cc3)c2cc1OCCCN1CCOCC1
inactive: NCI-H23 lung 100% | NCI-H226 lung 94% | NCI-H322M lung 101% | HOP-62 NSCLC 95.8% | NCI-H460 lung 110% | HOP-92 NSCLC 87.4% | NCI-H522 lung 96.8% | A549/ATCC NSCLC 95.3% | 786-0 renal 107% | COLO 205 colon 106%

CCN(CC)CCCC(Nc1c2ccc(Cl)cc2nc2ccc(OC)cc12)c1ccncc1 (stereo not given)
inactive: NCI-H23 lung 80.7% | NCI-H226 lung 94.5% | NCI-H322M lung 65.4% | HOP-62 NSCLC 83.4% | NCI-H460 lung 66% | HOP-92 NSCLC 65.7% | NCI-H522 lung 83.3% | A549/ATCC NSCLC 74.4% | 786-0 renal 62.7% | COLO 205 colon 69.8%

CC(C)n1nc(-c2ccc3oc(N)nc3c2)c2c(N)ncnc21
active: NCI-H23 lung 2.3% | NCI-H226 lung -28.2% | NCI-H322M lung -7.33% | HOP-62 NSCLC -25.5% | NCI-H460 lung 5.28% | HOP-92 NSCLC -40% | NCI-H522 lung 2.22% | A549/ATCC NSCLC -6.71% | 786-0 renal -36.7% | COLO 205 colon -3%

CC/C(=C(/c1ccc(Cl)cc1)c1ccc(OCCN2CCCCCC2)cc1)c1ccccc1
inactive: NCI-H23 lung 77.5% | NCI-H226 lung 97.6% | NCI-H322M lung 107% | HOP-62 NSCLC 103% | NCI-H460 lung 56.4% | HOP-92 NSCLC 80.3% | NCI-H522 lung 89.6% | A549/ATCC NSCLC 59.5% | 786-0 renal 85.2% | COLO 205 colon 37%

Nc1nc(N)c2c(n1)NC(c1ccc3c(c1)OCO3)CC(c1cccc(Nc3ccncc3)c1)=N2 (stereo not given)
inactive: NCI-H23 lung 90% | NCI-H226 lung 84.6% | NCI-H322M lung 96.9% | HOP-62 NSCLC 90.4% | NCI-H460 lung 96.5% | HOP-92 NSCLC 70.7% | NCI-H522 lung 77.3% | A549/ATCC NSCLC 79.6% | 786-0 renal 96.9% | COLO 205 colon 86.3%

COc1cc(OCc2cccc(-c3ccccc3)c2C)cc(OC)c1CN1CCCCC1C(=O)NCCOCCOCCN (stereo not given)
inactive: NCI-H23 lung 86.8% | NCI-H226 lung 86.4% | NCI-H322M lung 89.6% | HOP-62 NSCLC 89.8% | NCI-H460 lung 41.8% | HOP-92 NSCLC 46.4% | NCI-H522 lung 93.3% | A549/ATCC NSCLC 70.6% | 786-0 renal 90.8% | COLO 205 colon 20%

Cc1cc(C)n(C(=O)CSc2nc3sc4c(c3c(=O)n2-c2ccccc2)CCCCC4)n1
inactive: NCI-H23 lung 91.6% | NCI-H226 lung 98.1% | NCI-H322M lung 99.1% | HOP-62 NSCLC 96.3% | NCI-H460 lung 103% | HOP-92 NSCLC 95.1% | NCI-H522 lung 85.8% | A549/ATCC NSCLC 97.6% | 786-0 renal 108% | COLO 205 colon 115%

O=C(c1ccccc1)[C@@H](c1ccccc1)[C@]1(O)C(=O)Nc2ccccc21
inactive: NCI-H23 lung 95% | NCI-H226 lung 83.1% | NCI-H322M lung 87.4% | HOP-62 NSCLC 77.3% | NCI-H460 lung 95% | HOP-92 NSCLC 74% | NCI-H522 lung 93.7% | A549/ATCC NSCLC 103% | 786-0 renal 97.7% | COLO 205 colon 84.1%

N#C/C(=N\Nc1ccccc1)C(=O)Nc1cc(-c2ccccc2)nn1-c1ccccc1
active: NCI-H23 lung 6.94% | NCI-H322M lung 8.62% | NCI-H460 lung 6.6% | HOP-92 NSCLC -18.6%
inactive: NCI-H226 lung 25.6% | HOP-62 NSCLC 52.8% | NCI-H522 lung 15.4% | A549/ATCC NSCLC 30.4% | 786-0 renal 50.5% | COLO 205 colon 48.4%

CC1(C)CC[C@]2(CO)CC[C@]3(C)C(=CC[C@@H]4[C@@]5(C)CCNCC(C)(C)[C@@H]5CC[C@]43C)[C@@H]2C1
active: COLO 205 colon -44.1%
inactive: NCI-H23 lung 88.4% | NCI-H226 lung 106% | NCI-H322M lung 68.9% | HOP-62 NSCLC 99.3% | NCI-H460 lung 49.5% | HOP-92 NSCLC 64.2% | NCI-H522 lung 70.7% | A549/ATCC NSCLC 85.6% | 786-0 renal 84.6%

Nc1nc(=O)n([C@H]2CC=C(CO)O2)cc1F
inactive: NCI-H23 lung 98.5% | NCI-H226 lung 99.6% | NCI-H322M lung 95.9% | HOP-62 NSCLC 99.1% | NCI-H460 lung 98.4% | HOP-92 NSCLC 101% | NCI-H522 lung 80.7% | A549/ATCC NSCLC 89.7% | 786-0 renal 102% | COLO 205 colon 107%

CCCCCCCCNC(=O)[C@@H](N)CSCOC(C)=O
inactive: NCI-H23 lung 87.4% | NCI-H226 lung 104% | NCI-H322M lung 89.8% | HOP-62 NSCLC 66.7% | NCI-H460 lung 72.9% | HOP-92 NSCLC 122% | NCI-H522 lung 90.6% | A549/ATCC NSCLC 84.3% | 786-0 renal 106% | COLO 205 colon 109%

C=CCOC(=O)C1=C(C)N(CC)C(=O)N(CC)C1c1c(Cl)n(C)c2ccccc12 (stereo not given)
inactive: NCI-H23 lung 78.7% | NCI-H226 lung 95.1% | NCI-H322M lung 74.4% | HOP-62 NSCLC 84.1% | NCI-H460 lung 88.1% | HOP-92 NSCLC 21.6% | NCI-H522 lung 84.8% | A549/ATCC NSCLC 63.7% | 786-0 renal 91.9% | COLO 205 colon 96.9%

Cc1nn(-c2ccccc2)c(Oc2ccccc2)c1/C=N/NC(=O)Cn1c(=O)sc2ccccc21
inactive: NCI-H23 lung 37.4% | NCI-H226 lung 69.8% | NCI-H322M lung 74.9% | HOP-62 NSCLC 57.4% | NCI-H460 lung 55.6% | HOP-92 NSCLC 50.1% | NCI-H522 lung 40.6% | A549/ATCC NSCLC 37.5% | 786-0 renal 74.5% | COLO 205 colon 28.5%

COc1cc(OC)cc(C(=O)Nc2cnc(Nc3ccc(N4CCOCC4)nc3)nc2Oc2ccc(C(F)(F)F)cc2)c1
inactive: NCI-H23 lung 82% | NCI-H226 lung 39.9% | NCI-H322M lung 77.4% | HOP-62 NSCLC 43.1% | NCI-H460 lung 31.1% | HOP-92 NSCLC 86.7% | NCI-H522 lung 77.1% | A549/ATCC NSCLC 35.4% | 786-0 renal 54.8% | COLO 205 colon 83%

O=C1CCC(C(=O)N/N=C/c2ccc([N+](=O)[O-])cc2)N1 (stereo not given)
inactive: NCI-H23 lung 98.6% | NCI-H226 lung 106% | NCI-H322M lung 102% | HOP-62 NSCLC 110% | NCI-H460 lung 101% | HOP-92 NSCLC 89.1% | NCI-H522 lung 96.1% | A549/ATCC NSCLC 102% | 786-0 renal 95.5% | COLO 205 colon 108%

CO[C@H]1CC(c2ccc[nH]2)=N[C@]12O[C@@H](C)C[C@@H]1CCCCCCCc3ccc([nH]3)[C@H]12
inactive: NCI-H23 lung 28.1% | NCI-H226 lung 29.3% | NCI-H322M lung 37.8% | HOP-62 NSCLC 14.8% | NCI-H460 lung 17% | HOP-92 NSCLC 10.3% | NCI-H522 lung 20.8% | A549/ATCC NSCLC 11.2% | 786-0 renal 11.7%
active: COLO 205 colon 7.52%

Cn1cc(-c2ccc3c(Nc4cccc(NC(=O)Nc5cccc(F)c5)c4)ncnc3c2)cn1
inactive: NCI-H23 lung 47.1% | NCI-H226 lung 67.8% | NCI-H322M lung 40.7% | HOP-62 NSCLC 42.8% | NCI-H460 lung 29.1% | HOP-92 NSCLC 53.6% | NCI-H522 lung 26.5% | A549/ATCC NSCLC 28.7% | 786-0 renal 18.1%
active: COLO 205 colon 4.23%

C=CCn1c(SCC(=O)Nc2ccc(C(=O)/C=C/c3ccc(Cl)cc3)cc2)nnc1-c1ccccc1
inactive: NCI-H23 lung 95% | NCI-H226 lung 94.7% | NCI-H322M lung 96.7% | HOP-62 NSCLC 97% | NCI-H460 lung 106% | HOP-92 NSCLC 93.2% | NCI-H522 lung 82.2% | A549/ATCC NSCLC 93.2% | 786-0 renal 81.8% | COLO 205 colon 105%

CSc1nc(N)c2c(n1)NC(c1ccccc1)C1CCc3ccccc3C1=N2 (stereo not given)
inactive: NCI-H23 lung 39.4% | NCI-H226 lung 77.6% | NCI-H322M lung 112% | HOP-62 NSCLC 64.4% | NCI-H460 lung 57.3% | HOP-92 NSCLC 51.2% | NCI-H522 lung 45.9% | A549/ATCC NSCLC 72.2% | 786-0 renal 69.2% | COLO 205 colon 78.6%

Cn1cc(-c2nc(-c3c[nH]c4ccncc34)cs2)c2cc(F)ccc21
active: NCI-H23 lung -55.9% | NCI-H322M lung -75% | HOP-62 NSCLC -85.6% | NCI-H460 lung -70.5% | HOP-92 NSCLC -89.5% | NCI-H522 lung -66.1% | A549/ATCC NSCLC -79.6% | 786-0 renal -92.5% | COLO 205 colon -74.1%
inactive: NCI-H226 lung 57.9%

O=C(Nc1cccc(Cn2c(=O)[nH]c3ccc(Oc4ncccn4)cc3c2=O)c1)c1cccc(Cl)c1
inactive: NCI-H23 lung 48.6% | NCI-H226 lung 68.6% | NCI-H322M lung 75.5% | HOP-62 NSCLC 79.3% | NCI-H460 lung 57.7% | HOP-92 NSCLC 75.4% | NCI-H522 lung 61.5% | A549/ATCC NSCLC 55.5% | 786-0 renal 65.8% | COLO 205 colon 71.9%

COc1ccc(C2CC(=O)Oc3c(OC)c4c(c(OC)c32)OCO4)cc1 (stereo not given)
inactive: NCI-H23 lung 98.1% | NCI-H226 lung 112% | NCI-H322M lung 90.1% | HOP-62 NSCLC 84.9% | NCI-H460 lung 107% | HOP-92 NSCLC 101% | NCI-H522 lung 85.7% | A549/ATCC NSCLC 97.6% | 786-0 renal 100% | COLO 205 colon 103%
